Test in all cases: NCI-60 one-dose screen, 48 h (100 = growth as untreated, 0 = no growth, -100 = all killed)
What all share (conditions): 10 µM unless noted

Experiment [1] relates to NCI/ADR-RES ovarian.
Experiment [2] relates to T-47D breast.
Experiment [3] deals with BT-549 breast.
Experiment [4] deals with MDA-MB-435 melanoma.
Experiment [5] has as its system SW-620 colon.
For experiment [6], the system named is MCF7 breast.
The subject of experiment [7] is HCT-116 colon.
Experiment [8] has as its system HCC-2998 colon.
For experiment [9], the system named is KM12 colon.

This is an account of results in PubChem BioAssay (NCI).

Compounds without any hit were thinned out: in the full panel of roughly 83,000, 20% have a hit.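 Step 1: grow cells in 96-well plates. Step 2: add test compound at a single concentration. Step 3: incubate 48 h. Step 4: record percent growth.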 Values without a mark were called inactive. The source made the active and inactive calls. Rule for the calls: active = growth percent below 10; inactive = the rest.

`CN[C@@]1(c2ccccc2Cl)CCCC[C@@H]1NCC1CCCO1` (stereo partly specified): the growth in [1] was 101%; in experiment [2], 93%; in experiment [3], 102%; in [4] it was 102%; in experiment [5], 102%; in experiment [6] it was 98.6%. Also, the growth was 105% in experiment [7], 101% in experiment [8] and 108% in [9].

Consider `Cc1c(O)c(CN(CCCl)CCCl)cc(CN(CCCl)CCCl)c1O`, for which the growth was 103% in [1]; 79.3% in [2]; 99.1% in experiment [3]; 96.8% in experiment [4]; 67.9% in experiment [5]; 67.5% in experiment [6]. In addition, the growth in [7] is 84%; in experiment [8], 90.6%; in experiment [9], 103%.

For `Cc1cc(C)cc(Nc2nc3c(s2)CC[C@@]2(C)C3=CC[C@@H]3[C@@H]2CC[C@]2(C)C(=O)CC[C@@H]32)c1`, the growth is 74.5% in [1]; 28.9% in experiment [2]; 47.2% in experiment [3]; 72.8% in [4]; 37.8% in [5]; 16.9% in experiment [6]. The growth in [7] is 6.21% (active); in experiment [8], 94.2%; in [9] it was 55.5%.

As for `CC[C@H](C)[C@H](NC(=O)[C@H]1CCCCN1C)C(=O)N(C)[C@H](CCc1nc(C(=O)N[C@@H](Cc2ccccc2)C[C@H](C)C(=O)OC)cs1)C(C)C`, the growth was 29.2% in experiment [1]; 59.3% in experiment [2]; -8.87% (active) in experiment [3]; -39.4% (active) in experiment [4]; 28% in experiment [5]; 20.5% in experiment [6]. Besides, the values for the growth in experiment [7], in experiment [8] and in [9] were 1.83% (active), 20.7% and 15.8%, respectively.

As to `COc1ccc(Nc2ccc([N+](=O)[O-])cc2[N+](=O)[O-])cc1CN(CCCl)CCCl`, the growth was 26.9% in experiment [1]; 22.6% in [2]; 40.1% in [3]; 55.2% in experiment [4]; 20.3% in experiment [5]; 19.3% in experiment [6]. Also, the growth is 20.8% in experiment [7], 37.7% in experiment [8] and 53.1% in experiment [9].

Take `O=C1NC(=O)C(=Cc2ccc(OCCCCC3CCCCC3)c(Cl)c2)C(=O)N1`: the growth in experiment [1] was 107%; in experiment [2] it was 91.6%; in experiment [3], 95.1%; in experiment [4], 102%; in experiment [5] it was 98%; in [6], 88.8%. Further, the growth in experiment [7] is 91.3%; in experiment [8], 102%; in [9], 104%.

On to `Cc1sc2c(c1C)C(c1ccc(Cl)cc1)=N[C@@H](CC(=O)OC(C)(C)C)c1nnc(C)n1-2`, for which the growth in experiment [1] is 34.2%; in experiment [2] it was 51.9%; in [3] it was 58.5%; in [4] it was 30%; in [5] it was 52.4%; in experiment [6], 19.1%. Further, the growth in experiment [7] is 31%; in [8], 19.1%; in [9], 40.7%.

As for `O=C(CC1(O)C(=O)N(Cc2ccccc2)c2ccc(Cl)cc21)c1ccc(C(=O)NCC2CCC3(CC2)OOC2(CCCCC2)OO3)cc1` (stereo unspecified), the growth was -42.7% (active) in experiment [1]; -56% (active) in experiment [2]; 11.8% in experiment [3]; -67.8% (active) in [4]; -56.5% (active) in experiment [5]; 17.4% in experiment [6]. Moreover, the growth in experiment [7] was 3.72% (active); in [8] it was 67.6%; in [9], -67.3% (active).

With `CCCOC(=O)N[C@H]1CCc2c(Br)c(OC)c(OC)c(OC)c2-c2ccc(SC)c(=O)cc21`, the growth in experiment [1] was 10.4%; in experiment [2], 51.5%; in experiment [3] it was 2.53% (active); in experiment [4], -49.4% (active); in [5] it was 15.3%; in experiment [6] it was 10%. Also, the growth was -12.6% (active) in [7], 16.2% in experiment [8] and -15.7% (active) in experiment [9].

Take `NC(=O)CNc1ccc([As]=[As]c2ccc(NCC(N)=O)cc2)cc1` (stereo unspecified): the growth in [1] is 65.6%; in [2], 33.3%; in experiment [3], 31.6%; in experiment [4], 61.7%; in experiment [5], 24.6%; in experiment [6] it was 22.9%. The values for the growth in experiment [7], in experiment [8] and in experiment [9] were 54.7%, 79.1% and 88.5%, respectively.

In the case of `CC[C@H](C)[C@H](NC(=O)[C@H]1CCCCN1C)C(=O)N(C)[C@H](CC(=O)c1nc(C(=O)N[C@@H](Cc2ccccc2)C[C@H](C)C(=O)O)cs1)C(C)C`, the growth in experiment [1] is 113%; in experiment [2] it was 64.8%; in experiment [3] it was 63%; in [4] it was 15.5%; in experiment [5] it was 50.2%; in [6] it was 23.1%. The growth in experiment [7] was 77.3%; in experiment [8], 87.9%; in experiment [9], 65.1%.

Regarding `Cn1cc(C2=C(c3cn(C4CCN(Cc5ccccn5)CC4)c4ccccc34)C(=O)NC2=O)c2ccccc21`, the growth in [1] was 84.4%; in experiment [2], 54.5%; in experiment [3], 78.3%; in experiment [4], 47.6%; in [5], 47.8%; in [6] it was 76.1%. Moreover, the growth was 38.2% in experiment [7], 31.4% in experiment [8] and 57.2% in experiment [9].

Regarding `Cc1cc(C)c(CBr)c(C)c1`, the growth was 103% in experiment [1]; 101% in experiment [2]; 105% in experiment [3]; 111% in experiment [4]; 103% in experiment [5]; 96.4% in experiment [6]. Further, the results for the growth in experiment [7], in experiment [8] and in [9] were 110%, 114% and 105%, respectively.

On to `CCN1C(=O)C(=C/C=C/c2ccccc2)C(=O)N(CC)C1=O`, for which the growth in experiment [1] is 78.6%; in experiment [2], 96.3%; in [3], 91.9%; in experiment [4] it was 29.9%; in experiment [5] it was 26.5%; in experiment [6], 74.5%. The values for the growth in [7], in experiment [8] and in experiment [9] were 16.3%, 112% and 86.5%, respectively.
